# Measurements published in PubChem BioAssay AID504882 (Broad Institute, 2011).
# About 290 (24%) of roughly 1,200 compounds were called active. Roughly 9% stayed inconclusive and do not appear here. No rule for the calls is given here. Only a sample is shown. Results with a measured potency or affinity are listed apart.
# Assay: cytotoxicity in EBV lymphoblastoid cells, dose response, cytotoxicity control, cell-based, plate reader, cherry-picks, set 2 (AID 504882);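 also: 0% = neutral control wells and -100% = positive control wells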
# Conditions: EBV lymphoblastoid cells (LCL) viability; series mostly up to 19.5 µM; activity change, negative = cytotoxicity: at the top concentration
Structure (SMILES),"activity change, negative = cytotoxicity",outcome
COc1ccc(C(=O)CN(CCC(=O)O)S(=O)(=O)c2ccc([N+](=O)[O-])cc2)cc1,10.8% (inactive),
O=C(NCCc1ccccc1)c1ccc2nccnc2c1,15.7% (inactive),
CCN(C(=O)CSc1nnc(Nc2cccc(C)c2C)s1)C1CCS(=O)(=O)C1 (centres undefined),26.5% (inactive),
CCCC(C)NC(C)C(=O)NC1CCCC1 (centres undefined),3.5% (inactive),
COCCNC(=O)C1CCC(CNS(=O)(=O)c2ccccc2)CC1 (centres undefined),5.57% (inactive),
Cc1ccc(-c2nnn(CC(=O)N(Cc3ccco3)C(C(=O)NC(C)(C)C)c3ccncc3)n2)o1 (centres undefined),20.2% (inactive),
COCCCNC(=O)CN1C(=O)COc2ccc(S(=O)(=O)N3CCOCC3)cc21,16.5% (inactive),
O=C(CN1C(=O)c2ccccc2S1(=O)=O)c1ccccc1F,10.5% (inactive),
CN(Cc1ccccc1)c1nc(N)c([N+](=O)[O-])c(NCc2ccccc2)n1,1.71% (inactive),
CCCCCn1c(N2CCOCC2)nc2c1c(=O)n(CC(N)=O)c(=O)n2C,1.91% (inactive),
NC(=O)N/N=C/c1ccc(N2CCOCC2)s1,15.9% (inactive),
CCCCCC(=O)N1C[C@@H](O)[C@H](n2cc(C3CC3)nn2)C[C@@H]1c1ccc(C)cc1,17.4% (inactive),
CCN1CCN(Cc2ccc(NC(=O)c3ccc(C)c(NC(=O)c4cccc5[nH]ccc45)c3)cc2C(F)(F)F)CC1,10.9% (inactive),
CCN1CCN(Cc2ccc(NC(=O)c3ccc(C)c(NC(=O)N4CCNC4=O)c3)cc2C(F)(F)F)CC1,,inactive
COc1ccc(/C(CC2OC(=O)c3ccccc32)=N\NC(N)=O)cc1 (centres undefined),2.74% (inactive),
c1ccc2c(-c3ccncc3)c[nH]c2c1,20.4% (inactive),
C[C@@H]1CN([C@@H](C)CO)C(=O)c2cc(NC(=O)Nc3ccccc3)ccc2O[C@H]1CN(C)C(=O)Nc1cccc2ccccc12,1.23% (inactive),
c1ccc(C2c3[nH]c4ccccc4c3CCN2Cc2cccn2-c2ccccn2)nc1 (centres undefined),7.27% (inactive),
COc1ccccc1NC(=O)C(=O)N/N=C(\C)CC(=O)Nc1ccccc1C(F)(F)F,-1.19% (inactive),
COc1ccc(C(=O)N2CC(=O)Nc3ccccc32)cc1S(=O)(=O)N1CCCC1,9.07% (inactive),
COc1ccc(N2C(=O)CC(Sc3nnc(-c4ccccc4)o3)C2=O)cc1 (centres undefined),9.47% (inactive),
COc1cc(OC)cc(-c2c(C#Cc3ccsc3)c3cc(-c4cc(OC)c(OC)c(OC)c4)ccc3n2C)c1,18% (inactive),
Cc1nc(N)nc(SCc2ccc([N+](=O)[O-])cc2)c1N,16.3% (inactive),
COCCCn1cnnc1SCC(=O)Nc1ccc(S(=O)(=O)N2CCCC2)cc1,2.78% (inactive),
O=C(CCN1CCC(c2ccccc2)C1)c1ccc2c(c1)OCCO2 (centres undefined),5.06% (inactive),
COCCn1c(C)cc(C(=O)COC(=O)C23CC4CC(CC(O)(C4)C2)C3)c1C,5.11% (inactive),
CC(C)OCCCNC(=O)C1CCC(CNS(=O)(=O)c2ccccc2)CC1 (centres undefined),16.1% (inactive),

Structure (SMILES),"activity change, negative = cytotoxicity",outcome
COC(=O)c1cc2n(n1)CCN(Cc1ccccc1Cl)C2=O,7.47% (inactive),
COc1ccc(OC)c2c1sc(=NC(=O)c1ccco1)n2C,3.7% (inactive),
CCc1cc2c(Sc3nc4ccccc4s3)ncnc2s1,-26.7% (inactive),
c1ccc(-n2nnc3c(N4CCOCC4)ncnc32)cc1,-8.14% (inactive),
Cc1ccc(CNC(=O)C2CCN(S(=O)(=O)c3c(C)noc3/C=C/c3ccco3)CC2)cc1,2.03% (inactive),
COc1cc(Cl)cc(C(c2c(C(=O)O)[nH]c3ccccc23)c2c(C(=O)O)[nH]c3ccccc23)c1O,1.54% (inactive),
Cn1cccc1C(=O)OCC(=O)Nc1ccc2c(c1)OCO2,12.5% (inactive),
Cc1ccc(C(=O)N2CCN(c3ccc(NC(=O)CSc4ccc(Cl)cc4)cc3)CC2)cc1,12.6% (inactive),
O=C(Nc1cccc(Cl)c1)Nc1cccc(C(=O)O)c1,11.1% (inactive),
CC1CCN(c2ccc(-c3ccc(NC(=O)C(F)(F)F)cc3)nn2)CC1,-0.015% (inactive),
CSc1ccccc1NC(=O)CN1CCCCC1C (centres undefined),8.46% (inactive),
Cc1ccnc(NC(=O)c2cccc(NC(=O)c3ccc(Cl)c(Cl)c3)c2)c1,16.7% (inactive),
S=C(NN=C1C2CC3CC(C2)CC1C3)Nc1ccccc1,21.1% (inactive),
CC(=O)NC(CCS(C)(=O)=O)C(=O)Nc1ccc(Cl)c(Cl)c1 (centres undefined),9.78% (inactive),
Cc1ccc(NC(=S)NCc2cccs2)cc1,15.5% (inactive),
Cn1cccc1CC(=O)NNC(=S)Nc1ccccc1Cl,21.9% (inactive),
COc1ccccc1NC(=S)NN=C(C)c1ccccn1,-19.9% [at 6.8 µM] (inactive),
COCCCNCC1C(Oc2ccc(Cl)cc2)C(=O)N1c1ccccc1C (centres undefined),18.1% (inactive),
O=c1cc(Cl)nc2ccccn12,11% (inactive),
CCCc1nc(SCC(=O)NCc2ccco2)c2c(=O)n(C)c(=O)n(C)c2n1,-11.3% (inactive),
COC(=O)[C@@]1(Cc2ccccc2)[C@H]2C(=O)N(Cc3ccccc3)C(=O)[C@H]2[C@H]2CN=C(SCc3ccc(Cl)cc3)N21,49.3% (inactive),
CCOCCCNC(=O)CN1C(=O)/C(=C\c2ccc(C)cc2)Sc2ccccc21,3.59% (inactive),
O=C1NC(c2cccc(OCc3ccccc3)c2)Nc2ccccc21 (centres undefined),3.11% (inactive),
COc1ccccc1C1(CC(=O)O)CCOC(C)(C)C1 (centres undefined),23.2% (inactive),
Clc1cccc(CN2CCCCCC2)c1,18.4% (inactive),
O=C(c1ccccc1Br)N1CCN(Cc2ccc3c(c2)OCO3)CC1,2.58% (inactive),
Fc1cccc(Cl)c1/C=N/n1c(-c2cccnc2)n[nH]c1=S,13.3% (inactive),
